About 960 (1.5%) of roughly 66,000 compounds showed an effect of 50% or more. What follows is part of a selection rich in strong results, with near analogues and random picks from the rest.
Test system: Trypanosoma brucei
Assay: Trypanosoma brucei 72 hour study
Assay type: functional, organism-based
Parameters: scale not given: in the data most compounds retested in dose-response had high values

Which “Percent Effect” value (30 µM, 30.03 µM) does the source give for `O=C(NCC1CCCCC1)NC1CCCc2c1cnn2CCO` (centres undefined) here?
The value was -28.76%.

`O=C(NCC(F)(F)F)NC1CCCc2c1cnn2CCO` (centres undefined) was tested. Which “Percent Effect” value (30 µM, 30.03 µM) did it give?
The value was 3.56%.

With `O=C(NC1CCCCC1)NC1CCCc2c1cnn2CCO` (centres undefined) as the molecule, how does the “Percent Effect” value (30 µM, 30.03 µM) read?
The value was 61.21%.

How did the “Percent Effect” value (30 µM, 30.03 µM) turn out when `COc1ccc(CN2CCc3ncnc(C4CC4)c3CC2)cc1.O=C(O)C(F)(F)F` was run?
The value was -6.255%.

Which results are given for `Cc1nc(C)n(CC2CCCCN2Cc2nc3ccccc3o2)n1` (centres undefined)?
Percent Effect (30.3 µM, […]): -29.61%; Percent Effect (10 mM, 10 mM as filed; unlikely as a test dose): -25.93%

How did the “Percent Effect” value (30 µM, 30.03 µM) turn out when `Cc1cc(N2CCC(O)(CN(C)C)C2)c2cc3c(cc2n1)OCO3` (centres undefined) was run?
Its value is 101.2%.

For `Cc1cc(N2CCCC(O)(CN(C)C)C2)c2cc3c(cc2n1)OCO3` (centres undefined), which “Percent Effect” value (30 µM, 30.03 µM) is on record?
The value was 17.65%.

For `Cc1cc(N2CCCC3(CN(C)C(=O)O3)C2)c2cc3c(cc2n1)OCO3` (centres undefined), which “Percent Effect” value (30 µM, 30.03 µM) is on record?
The value was -17.57%.

How did the “Percent Effect” value (30 µM, 30.03 µM) turn out when `CN(C)C[C@H]1OC[C@@H]2CCN(S(=O)(=O)c3ccc(F)cc3)C[C@@H]21.O=C(O)C(F)(F)F` was run?
Its value is -20.07%.

`Cn1cncc1CN1CCC2(CC1)COCCN(S(C)(=O)=O)C2.O=C(O)C(F)(F)F` was tested. Which “Percent Effect” value (30.3 µM, […]) did it give?
Its value is -5.891%.

`C[C@@H](N)C(=O)N1CC2(CCNCC2)c2cc(Cl)ccc21.Cl.Cl` was tested. Which “Percent Effect” value (30.3 µM, […]) did it give?
The value was 51.33%.

How did the “Percent Effect” value (30.3 µM, […]) turn out when `CCOC(=O)N1CC2(CCNCC2)c2cc(Cl)ccc21.Cl` was run?
The value was 80.77%.

Which “Percent Effect” value (30.3 µM, […]) does the source give for `NC(=O)NCC1CCCCN1C(=O)c1cccc(Cl)c1` (centres undefined) here?
The value was -13.75%.

`CNC(=O)N1CCC2(CC1)c1ncc(C)n1CCN2C.O=C(O)C(F)(F)F.O=C(O)C(F)(F)F` was tested. Which “Percent Effect” value (30.3 µM, […]) did it give?
The value was 11.26%.

With `Cc1ccc(CNCc2cccc3cn[nH]c23)c(OC2CCOC2)c1` (centres undefined) as the molecule, how does the “Percent Effect” value (30 µM, 30.03 µM) read?
The value was -32.61%.

For `O=C(NCC1OCCc2cn(CC3CCOCC3)nc21)c1ccsc1.O=C(O)C(F)(F)F` (centres undefined), which “Percent Effect” value (30 µM, 30.03 µM) is on record?
The value was -82.86%.

`COCCNC(=O)[C@H]1C[C@@H]2CCN(c3ccccc3)C[C@H]2O1.O=C(O)C(F)(F)F` was tested. Which “Percent Effect” value (30.3 µM, […]) did it give?
Its value is -28.03%.

With `CS(=O)(=O)c1ccc(-c2cnc(C3CCCN3)cn2)cc1.Cl` (centres undefined) as the molecule, how does the “Percent Effect” value (30.3 µM, […]) read?
The value was -27.05%.

Which “Percent Effect” value (30.3 µM, […]) does the source give for `Cc1cccc(CN2C(=O)CCC23CCN(C(=O)NC(C)C)CC3)n1.O=C(O)C(F)(F)F` here?
The value was -47.32%.

For `CCCC(=O)N(C)Cc1nc(N2CCCC2)ncc1-c1ccncc1.Cl`, which “Percent Effect” value (30.3 µM, […]) is on record?
Its value is 24.09%.

With `CNc1cc(C)nc(N2C[C@H](C3CC3)[C@@H](N)C2)n1` as the molecule, how does the “Percent Effect” value (30 µM, 30.03 µM) read?
The value was 85.5%.

Which “Percent Effect” value (30.3 µM, […]) does the source give for `O=C(O)C(F)(F)F.O=C([C@H]1CC[C@@H]2[C@@H](CCN2C2CCCCC2)O1)N1CCOCC1` here?
The value was 2.517%.

How did the “Percent Effect” value (30.3 µM, […]) turn out when `COCCN1CCC(CNC(=O)C2(c3ccccc3)CCC2)C1` (centres undefined) was run?
The value was -7.306%.

With `CN(C)C(=O)N1CC2(CCNCC2)c2cc(Cl)ccc21.Cl` as the molecule, how does the “Percent Effect” value (30.3 µM, […]) read?
The value was -10.23%.

Which “Percent Effect” value (30.3 µM, […]) does the source give for `CC(C)C[C@H](N)C(=O)N1CC2(CCNCC2)c2cc(Cl)ccc21.Cl.Cl` here?
The value was 46.04%.

For `C[C@@H]1CN(CCOc2ccc(Cl)cc2)CC[C@@]1(O)C1CCOCC1`, which “Percent Effect” value (30 µM, 30.03 µM) is on record?
The value was -42.79%.

How did the “Percent Effect” value (30 µM, 30.03 µM) turn out when `Cc1ccc(N2CCC3(CCN(C(=O)c4ccsc4)CC3)CC2)nn1` was run?
The value was 20.14%.

With `Cc1cc(-c2cnc(NCc3cccnc3)nc2C(C)C)on1` as the molecule, how does the “Percent Effect” value (30 µM, 30.03 µM) read?
The value was 23.42%.

How did the “Percent Effect” value (30.3 µM, […]) turn out when `COc1ccc(-c2cc(C3CCNCC3)nc(C)n2)cc1.Cl` was run?
The value was 0.4357%.

`c1cnc(N2CCC3(CCCN(CC4CCCCC4)C3)C2)cn1` (centres undefined) was tested. Which “Percent Effect” value (30.3 µM, […]) did it give?
Its value is -7.519%.

For `Cc1nsc(C(=O)NCCCc2ccccc2)n1`, which “Percent Effect” value (30 µM, 30.03 µM) is on record?
Its value is -6.915%.

`Cc1cnn(C2CCCN(C(=O)Cc3c(C)nn(C)c3C)C2)c1` (centres undefined) was tested. Which “Percent Effect” value (30.3 µM, […]) did it give?
Its value is -16.8%.

Which “Percent Effect” value (30.3 µM, […]) does the source give for `COc1ccc(CN2CCc3nnc(COCCN(C)C)n3CC2)cc1.O=C(O)C(F)(F)F.O=C(O)C(F)(F)F` here?
The value was -2.661%.

With `COc1cc([C@@H]2N[C@H](c3nccs3)Cc3ccsc32)cc(OC)c1OC` as the molecule, how does the “Percent Effect” value (30.3 µM, […]) read?
The value was -6.656%.

Which “Percent Effect” value (30 µM, 30.03 µM) does the source give for `Cn1cc(CN2CCC3(CCN(c4cnn(C)c4)C3=O)C2)cn1.O=C(O)C(F)(F)F` (centres undefined) here?
The value was -6.498%.

`CCn1cc(-c2cc(-c3cc(CN(C)C)cs3)nc(N)c2C#N)c(C)n1` was tested. Which “Percent Effect” value (30 µM, 30.03 µM) did it give?
Its value is -4.566%.

For `CC1=CC[C@@H]2CN(C(=O)c3ccc(-c4nc[nH]n4)cc3)C[C@@H]2C1`, which “Percent Effect” value (30 µM, 30.03 µM) is on record?
The value was 36.48%.

For `Cc1cnc(N)c(C(=O)C2CCN(C(=O)c3ccccc3F)CC2)c1`, which “Percent Effect” value (30 µM, 30.03 µM) is on record?
The value was 31.22%.

`Cc1nc(-c2ccc(F)c(F)c2)cc(C2CCNCC2)n1.Cl` was tested. Which “Percent Effect” value (30.3 µM, […]) did it give?
Its value is 101.1%.

With `CC1(C)CC(N(Cc2cccnc2)Cc2cccc(F)c2)CC(C)(C)N1.O=C(O)CC(O)(CC(=O)O)C(=O)O` as the molecule, how does the “Percent Effect” value (30.3 µM, […]) read?
The value was 92.81%.

Which “Percent Effect” value (30.3 µM, […]) does the source give for `CC(C)N(C)Cc1cnc2n1CCN(Cc1cccc(F)c1)C2.O=C(O)C(F)(F)F.O=C(O)C(F)(F)F` here?
Its value is -6.591%.

`CN1CCO[C@@H]2CN(C(=O)NCc3ccccc3)CC[C@@H]2C1.O=C(O)C(F)(F)F` was tested. Which “Percent Effect” value (30.3 µM, […]) did it give?
Its value is -54.53%.

`Cc1nn(C)c(C)c1CC(=O)N1CCCN(c2cccnn2)CC1` was tested. Which “Percent Effect” value (30.3 µM, […]) did it give?
Its value is -5.706%.

For `CSc1ccc(-c2nc(CN3C[C@@H](C)NC[C@@H]3C)c(C)o2)cc1`, which “Percent Effect” value (30.3 µM, […]) is on record?
Its value is 65.6%.

With `FC1(F)CCN(Cc2ccccn2)CC12CCN(c1cnccn1)C2.O=C(O)C(F)(F)F.O=C(O)C(F)(F)F.O=C(O)C(F)(F)F` (centres undefined) as the molecule, how does the “Percent Effect” value (30.3 µM, […]) read?
Its value is -80.37%.

`NCC(c1ccccc1)N1CCc2sccc2C1` (centres undefined) was tested. Which “Percent Effect” value (30 µM, 30.03 µM) did it give?
Its value is 35.83%.

For `CC(C)c1cc(=O)[nH]c(-n2nc(C3CC3)cc2N)n1`, which “Percent Effect” value (30 µM, 30.03 µM) is on record?
Its value is 99.41%.

For `CC(C)c1nnc2ccc(N3CCC(C(=O)Nc4nccs4)CC3)nn12`, which “Percent Effect” value (30 µM, 30.03 µM) is on record?
Its value is 61.33%.

With `Cc1oncc1C(=O)N1CC[C@H]2[C@H](C[C@@H](CN(C)C)N2CC2CC2)C1.O=C(O)C(F)(F)F.O=C(O)C(F)(F)F` as the molecule, how does the “Percent Effect” value (30.3 µM, […]) read?
Its value is -0.8006%.

Which “Percent Effect” value (30 µM, 30.03 µM) does the source give for `CCc1c(C)nc(-n2nc(C3CC3)cc2NC(C)=O)[nH]c1=O` here?
Its value is -1.646%.

For `Cc1nc(CNC(=O)N2CCN(c3ccc(Cl)cn3)CC2)sc1C`, which “Percent Effect” value (30.3 µM, […]) is on record?
Its value is 8.84%.

Which “Percent Effect” value (30 µM, 30.03 µM) does the source give for `CC(C)CN1CCC(NC(=O)c2ccc(F)cc2I)CC1` here?
The value was 77.98%.

How did the “Percent Effect” value (30.3 µM, […]) turn out when `Cc1ccc(CN2C[C@@H]3[C@@H](C(=O)NCC(C)C)CCS(=O)(=O)[C@@H]3C2)cc1.O=C(O)C(F)(F)F` was run?
Its value is -11.51%.

`COC(=O)[C@H](CCSC)NC(=O)Cn1ccc2c(Cl)cccc21` was tested. Which “Percent Effect” value (30 µM, 30.03 µM) did it give?
The value was -28.3%.

For `C/N=C1\c2cc3cc(OC)ccc3n2CCN1Cc1ccccc1.O=C(O)C(F)(F)F`, which “Percent Effect” value (30 µM, 30.03 µM) is on record?
Its value is 28.46%.

Which “Percent Effect” value (30.3 µM, […]) does the source give for `CCN(CC)C1COc2c(cc(Br)c(C)c2C)C1=O` (centres undefined) here?
Its value is -8.815%.

`CC1(C)CNC(=O)c2nc(-c3ccccc3)[nH]c2C1` was tested. Which “Percent Effect” value (30 µM, 30.03 µM) did it give?
Its value is -21.93%.

For `O=C(O)C(F)(F)F.O=C(c1ccc[nH]1)N1CCn2cc(Cn3cccn3)nc2C1`, which “Percent Effect” value (30.3 µM, […]) is on record?
The value was 63.53%.

From ChEMBL document CHEMBL3988442, “University of Dundee, Small-Polar-MMV Screening Library” (2021)
